According to PubChem BioAssay (NCI):
This is part of a sample that, as a whole, favours compounds with a hit. Of some 83,000 tested, about 20% had one in any assay.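 The endpoint reported here, percent growth, reads 100 for growth as untreated, 0 for no net growth and -100 for all cells dead.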 Active and inactive are the calls of the source. Rule for the calls: active = growth percent below 10; inactive = the rest.

The compounds below were run on SNB-75 CNS (assay: NCI-60 one-dose screen, 48 h (100 = growth as untreated, 0 = no growth, -100 = all killed)). Settings: 10 µM unless noted.

| Structure (SMILES) | growth |
| --- | --- |
| CCOC(=O)c1c(-c2ccccc2)n2c(=O)cc(C)c3c(O)c(O)cc1c32 | 63.6% (inactive) |
| CCOC(=O)c1n[nH]n2c1nc(=O)c1cnn(C)c12 | 103% (inactive) |
| COc1cccc(/C=C/C(=O)c2cc3c(N)c(C(=O)Nc4cccc(Cl)c4C)sc3nc2C)c1 | -1.75% (active) |
| COc1ccc2cc(-c3ccc(-c4ccc(C(=N)N)s4)s3)ccc2c1 | 21% (inactive) |
| O=C1NC(=C(Cl)Cl)/C(=N/S(=O)(=O)NCCc2c[nH]c3ccccc23)N1 | 78.5% (inactive) |
| CC[C@]12C=CCN3CC[C@@]4(c5ccc(OC)cc5N(C)[C@H]4[C@@](O)(C(=O)OC)[C@@H]1OC(=O)CCCN1CCOCC1)[C@@H]32 | 91.5% (inactive) |
| Nc1ccc([N+](=O)[O-])cc1N=C/C=C/c1ccccc1 | 86.6% (inactive) |
| Cc1nc2sc(C(=O)Nc3ccc(Cl)cc3)c(N)c2cc1C(O)c1ccccc1 (stereo not given) | 26.5% (inactive) |
| S=c1[nH]c2cc(Cl)ccc2o1 | 111% (inactive) |
| CN(C)c1ccc(/C=C2/C=C(c3ccccc3)OC2=O)cc1 | 102% (inactive) |
| COc1ccc(-c2ccc(=O)oc2C#Cc2cc(OC)c(OC)c(OC)c2)cc1O | -13.4% (active) |
| C#Cc1cccc(Nc2nc3ccc([N+](=O)[O-])cc3nc2Nc2cccc(C#C)c2)c1 | -91.9% (active) |
| CC(C(=O)O)n1c(O)c(C=Nc2cccnc2)sc1=S (stereo not given) | 80.3% (inactive) |
| O=C(/C=C/c1ccc(Br)cc1)c1ccc(-n2cc(CN3CCN(c4cc5c(cc4F)c(=O)c(C(=O)O)cn5C4CC4)CC3)nn2)cc1 | 93.6% (inactive) |
| Cn1cccc1/C=C1\C(=O)Nc2ccccc21 | 90.3% (inactive) |
| O=C1N[C@@H]2[C@@H](O)[C@@H](O)[C@H](O)C[C@H]2c2cc3c(c(O)c21)OCCO3 | -4.29% (active) |
| Cc1ccc2[nH]c(-c3ccc(S(C)(=O)=O)cc3)c(/C=N/N=C(N)N)c2c1 | 65.4% (inactive) |
| CCOC(=O)c1c(C)nc2c(c1N)CC(=O)N2Cc1cc(OC)c(OC)c(OC)c1 | 53.9% (inactive) |
| COc1ccc2nc(SCC(=O)Nc3ccccc3C)[nH]c2c1 | 82.5% (inactive) |
| Cc1cc(C)cc(Nc2ccc([N+](=O)[O-])c(NCCN3CCOCC3)n2)c1 | 31.3% (inactive) |

| Structure (SMILES) | growth |
| --- | --- |
| Cc1ccc(C)n1/C=C/n1c(C)ccc1C | 80.7% (inactive) |
| Oc1c(CN2CCCC2)cc(COCc2ccccc2)c2cccnc12 | 44.9% (inactive) |
| CCc1cccc(Sc2cc(C(=O)N3Cc4ccc(OCCN(C)C)cc4C3)ccc2O)c1 | 121% (inactive) |
| O=P(O)(O)OCC1OC(n2cnc3c(NCc4ccccc4)ncnc32)C(O)C1O (stereo not given) | 49.9% (inactive) |
| C=CCN=C(N)SCCCCCCSC(N)=NCC=C | 98.8% (inactive) |
| COc1ccc(Cn2cc(C(=O)N=Nc3c(O)[nH]c4c(Cl)cccc34)nn2)cc1 | 82.1% (inactive) |
| O=C(Nc1ccccc1)c1sc(-c2ccccc2)cc1O | 82.6% (inactive) |
| CS(=O)(=O)Nc1cc(-c2ccc3ncnc(Nc4ccc5c(cnn5Cc5cccnc5)c4)c3c2)cnc1Cl | -12.1% (active) |
| CC1(C)CC[C@]2(C(=O)O)CC[C@]3(C)C(=CC[C@@H]4[C@@]5(C)C[C@@H](Cc6cn([C@@H]7O[C@H](CO)[C@@H](O)[C@H](O)[C@H]7O)nn6)[C@H](O)C(C)(C)[C@@H]5CC[C@]43C)[C@@H]2C1 | 92% (inactive) |
| CCN1C(=O)N(CC)C2C1NN=c1s/c(=C\c3ccccc3Br)c(=O)n12 (stereo not given) | 10.1% (inactive) |
| Cc1ccc(Nc2nc(-c3ccc(F)cc3)c(C#N)c(=O)n2C)cc1 | 30% (inactive) |
| N#Cc1c(N2CCOCC2)nc(=S)[nH]c1-c1ccccc1 | 15.1% (inactive) |
| COc1cccc(/C=C/C(=O)c2cc3c(N)c(C(=O)Nc4ccccc4C)sc3nc2C)c1 | 12.8% (inactive) |
| COc1ccc(C2=NN(C(C)=O)C(c3ccc(Oc4ccnc5cc(Cl)ccc45)c(OC)c3)C2)cc1 (stereo not given) | 16.1% (inactive) |
| CCOC(=O)C/C(=N\Nc1cc(=O)[nH]c2ccc(Cl)cc12)C(=O)OCC | 96.7% (inactive) |
| COC(=O)C1=C(C)NC(C)=C(C(=O)OCC(C)C)C1c1ccccc1[N+](=O)[O-] (stereo not given) | 68.6% (inactive) |
| Cc1ccc(S(=O)(=O)n2cc(C3C(Cl)C(=O)N3c3ccc(N4CCOCC4=O)cc3)c3ccccc32)cc1 (stereo not given) | 31.1% (inactive) |
| CS(=O)(=O)Nc1cncc(-c2ccc3ncnc(Nc4ccc(F)c(Cl)c4)c3c2)c1 | 33% (inactive) |
| N=C(N)c1ccc(-c2ccc(-c3ccc(F)cc3)s2)s1 | 81% (inactive) |
| CCN(CC)c1ccc(/C=N/NC(=O)c2ccc(Nc3ccnc(C(F)(F)F)c3)cc2)c(O)c1 | 37.1% (inactive) |

What follows are compounds tested on SNB-19 CNS in the same assay as above. Settings: 10 µM unless noted.

| Structure (SMILES) | growth |
| --- | --- |
| CCOC(=O)c1c(-c2ccccc2)n2c(=O)cc(C)c3c(O)c(O)cc1c32 | 65.6% (inactive) |
| CCOC(=O)c1n[nH]n2c1nc(=O)c1cnn(C)c12 | 102% (inactive) |
| COc1cccc(/C=C/C(=O)c2cc3c(N)c(C(=O)Nc4cccc(Cl)c4C)sc3nc2C)c1 | -35.7% (active) |
| COc1ccc2cc(-c3ccc(-c4ccc(C(=N)N)s4)s3)ccc2c1 | -26.8% (active) |
| O=C1NC(=C(Cl)Cl)/C(=N/S(=O)(=O)NCCc2c[nH]c3ccccc23)N1 | 53.9% (inactive) |
| CC[C@]12C=CCN3CC[C@@]4(c5ccc(OC)cc5N(C)[C@H]4[C@@](O)(C(=O)OC)[C@@H]1OC(=O)CCCN1CCOCC1)[C@@H]32 | 101% (inactive) |
| Nc1ccc([N+](=O)[O-])cc1N=C/C=C/c1ccccc1 | 72.2% (inactive) |
| Cc1nc2sc(C(=O)Nc3ccc(Cl)cc3)c(N)c2cc1C(O)c1ccccc1 (stereo not given) | 41.2% (inactive) |
| S=c1[nH]c2cc(Cl)ccc2o1 | 102% (inactive) |
| CN(C)c1ccc(/C=C2/C=C(c3ccccc3)OC2=O)cc1 | 107% (inactive) |
| COc1ccc(-c2ccc(=O)oc2C#Cc2cc(OC)c(OC)c(OC)c2)cc1O | 10.7% (inactive) |
| C#Cc1cccc(Nc2nc3ccc([N+](=O)[O-])cc3nc2Nc2cccc(C#C)c2)c1 | -19.2% (active) |
| CC(C(=O)O)n1c(O)c(C=Nc2cccnc2)sc1=S (stereo not given) | 91.4% (inactive) |
| O=C(/C=C/c1ccc(Br)cc1)c1ccc(-n2cc(CN3CCN(c4cc5c(cc4F)c(=O)c(C(=O)O)cn5C4CC4)CC3)nn2)cc1 | 86.9% (inactive) |
| Cn1cccc1/C=C1\C(=O)Nc2ccccc21 | 90.4% (inactive) |
| O=C1N[C@@H]2[C@@H](O)[C@@H](O)[C@H](O)C[C@H]2c2cc3c(c(O)c21)OCCO3 | -10.4% (active) |
| Cc1ccc2[nH]c(-c3ccc(S(C)(=O)=O)cc3)c(/C=N/N=C(N)N)c2c1 | 57.1% (inactive) |
| CCOC(=O)c1c(C)nc2c(c1N)CC(=O)N2Cc1cc(OC)c(OC)c(OC)c1 | 66.1% (inactive) |
| COc1ccc2nc(SCC(=O)Nc3ccccc3C)[nH]c2c1 | 95% (inactive) |
| Cc1cc(C)cc(Nc2ccc([N+](=O)[O-])c(NCCN3CCOCC3)n2)c1 | 43.9% (inactive) |

| Structure (SMILES) | growth |
| --- | --- |
| Cc1ccc(C)n1/C=C/n1c(C)ccc1C | 98.4% (inactive) |
| Oc1c(CN2CCCC2)cc(COCc2ccccc2)c2cccnc12 | 25.5% (inactive) |
| CCc1cccc(Sc2cc(C(=O)N3Cc4ccc(OCCN(C)C)cc4C3)ccc2O)c1 | 71.2% (inactive) |
| O=P(O)(O)OCC1OC(n2cnc3c(NCc4ccccc4)ncnc32)C(O)C1O (stereo not given) | 40.8% (inactive) |
| C=CCN=C(N)SCCCCCCSC(N)=NCC=C | 102% (inactive) |
| COc1ccc(Cn2cc(C(=O)N=Nc3c(O)[nH]c4c(Cl)cccc34)nn2)cc1 | 93.6% (inactive) |
| O=C(Nc1ccccc1)c1sc(-c2ccccc2)cc1O | 101% (inactive) |
| CS(=O)(=O)Nc1cc(-c2ccc3ncnc(Nc4ccc5c(cnn5Cc5cccnc5)c4)c3c2)cnc1Cl | 60.1% (inactive) |
| CC1(C)CC[C@]2(C(=O)O)CC[C@]3(C)C(=CC[C@@H]4[C@@]5(C)C[C@@H](Cc6cn([C@@H]7O[C@H](CO)[C@@H](O)[C@H](O)[C@H]7O)nn6)[C@H](O)C(C)(C)[C@@H]5CC[C@]43C)[C@@H]2C1 | 97% (inactive) |
| CCN1C(=O)N(CC)C2C1NN=c1s/c(=C\c3ccccc3Br)c(=O)n12 (stereo not given) | 26.8% (inactive) |
| Cc1ccc(Nc2nc(-c3ccc(F)cc3)c(C#N)c(=O)n2C)cc1 | 56.2% (inactive) |
| N#Cc1c(N2CCOCC2)nc(=S)[nH]c1-c1ccccc1 | 84.8% (inactive) |
| COc1cccc(/C=C/C(=O)c2cc3c(N)c(C(=O)Nc4ccccc4C)sc3nc2C)c1 | 11.4% (inactive) |
| COc1ccc(C2=NN(C(C)=O)C(c3ccc(Oc4ccnc5cc(Cl)ccc45)c(OC)c3)C2)cc1 (stereo not given) | 73.1% (inactive) |
| CCOC(=O)C/C(=N\Nc1cc(=O)[nH]c2ccc(Cl)cc12)C(=O)OCC | 94.9% (inactive) |
| COC(=O)C1=C(C)NC(C)=C(C(=O)OCC(C)C)C1c1ccccc1[N+](=O)[O-] (stereo not given) | 82.4% (inactive) |
| Cc1ccc(S(=O)(=O)n2cc(C3C(Cl)C(=O)N3c3ccc(N4CCOCC4=O)cc3)c3ccccc32)cc1 (stereo not given) | 70.8% (inactive) |
| CS(=O)(=O)Nc1cncc(-c2ccc3ncnc(Nc4ccc(F)c(Cl)c4)c3c2)c1 | 42.9% (inactive) |
| N=C(N)c1ccc(-c2ccc(-c3ccc(F)cc3)s2)s1 | -57.5% (active) |
| CCN(CC)c1ccc(/C=N/NC(=O)c2ccc(Nc3ccnc(C(F)(F)F)c3)cc2)c(O)c1 | 15.5% (inactive) |
